Hits are enriched below; roughly 3.4% of the tested compounds scored in any of these assays.
TEAD-YAP block – TEAD-YAP interaction inhibition | HEK-TIYL cells, TEAD-Gal4/YAP UAS-luciferase luminescence | inhibition, % at 9.12 µM | 640,000 compounds, 1.4% hits; in the data active = inhibition above about 32%;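 also: 0% = median of test compound wells and 100% = reference inhibitor wells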
MITF inh – inhibitors of human MITF | O75030 | AlphaScreen MITF homodimerization, bead proximity signal | inhibition, % at 2.6 µM | 650,000 compounds, 0.91% hits | AID 1259374; in the data active = inhibition above about 50%;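 also: 0% = vehicle wells with protein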
Target sequence (O75030 whole entry, looked up): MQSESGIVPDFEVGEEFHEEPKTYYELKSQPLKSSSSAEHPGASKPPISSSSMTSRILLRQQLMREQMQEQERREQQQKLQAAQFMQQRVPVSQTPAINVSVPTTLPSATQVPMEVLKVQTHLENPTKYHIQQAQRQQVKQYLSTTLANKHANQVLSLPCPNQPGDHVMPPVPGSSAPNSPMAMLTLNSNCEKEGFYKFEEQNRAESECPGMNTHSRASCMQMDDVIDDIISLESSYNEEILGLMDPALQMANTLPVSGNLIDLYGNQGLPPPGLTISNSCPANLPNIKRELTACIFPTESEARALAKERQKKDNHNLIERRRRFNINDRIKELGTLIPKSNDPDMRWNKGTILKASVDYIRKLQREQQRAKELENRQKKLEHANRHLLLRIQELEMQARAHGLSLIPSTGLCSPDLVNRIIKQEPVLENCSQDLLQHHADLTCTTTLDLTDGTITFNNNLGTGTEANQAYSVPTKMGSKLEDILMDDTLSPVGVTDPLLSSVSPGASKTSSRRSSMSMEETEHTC
FBW7 activator – activators of human E3 ligase FBW7; Q969H0; AlphaScreen FBW7–phospho-cyclin E peptide binding, activator screen; normalized activity (activation), % at 26.1 µM; 650,000 compounds, 0.13% hits; AID 1259310; in the data active = normalized activity above about 1.9%;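 also: purified mutant Fbw7 with reduced substrate affinity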
GPR151 activ – activates the human receptor GPR151; Q8TDV0; activation, % at 11.2 µM; PathHunter beta-arrestin GPR151 cells, luminescence; AID 1508602; 650,000 compounds, 1% hits; in the data active = activation above about 4.9%;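 also: 0% = median of compound wells and 100% = cells with positive control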
Numbers without * were called inactive.

Screening Cc1cc(Cl)ccc1OCC(=O)Nc1ccccn1 returned TEAD-YAP block 67*, MITF inh 12, FBW7 activator 0 and GPR151 activ -1.
`COc1ccc(CC(=O)Nc2cccc(-c3ccc(N4CCOCC4)nn3)c2)cc1OC` gave TEAD-YAP block 34*, MITF inh -4, FBW7 activator 0 and GPR151 activ -7.
For CCOc1ccc(NC(=O)c2cc3cc(Br)cc(OC)c3oc2=O)cc1 the results were TEAD-YAP block -1, MITF inh -14, FBW7 activator 0 and GPR151 activ -2.
Screening Cc1ccc(C)c(OCC(=O)O/N=C(\N)c2ccc(Br)cc2)c1 returned TEAD-YAP block -7, MITF inh -2, FBW7 activator 0 and GPR151 activ 1.
For OCCCNc1ccc2ncc(-c3cccc(O)c3)n2n1 the results were TEAD-YAP block 72*, MITF inh -11, FBW7 activator 0 and GPR151 activ 0.
`Cc1nc2ccc(NS(=O)(=O)c3ccc(O)c(C(=O)O)c3)cc2s1` gave TEAD-YAP block 10, MITF inh 35, FBW7 activator 0 and GPR151 activ 0.
`O=c1oc2ccccc2c(N2CCNCC2)c1CN1CCCC1` gave TEAD-YAP block -4, MITF inh -11, FBW7 activator 0 and GPR151 activ 1.
`COc1cccc(C2C(C#N)=C(N)Oc3ccc4ccccc4c32)c1` (configuration not stated) gave TEAD-YAP block 50*, MITF inh 17, FBW7 activator 0 and GPR151 activ -1.
COc1cc(C2Nc3ccc4ncccc4c3C3=C2C(=O)CCC3)ccc1OC(C)=O (configuration not stated) was read as TEAD-YAP block 52*, MITF inh -3, FBW7 activator 0 and GPR151 activ 0.
`Cc1ccc2nc(-c3ccccc3Br)cn2c1` gave TEAD-YAP block 73*, MITF inh -8, FBW7 activator 0 and GPR151 activ -6.
Screening COc1cccc(CN2CCc3nc(-c4ccccn4)nc(N4CCCC4)c3C2)c1 returned TEAD-YAP block 41*, MITF inh 12, FBW7 activator -1 and GPR151 activ 0.
`CN(C(=O)Nc1ccc(I)cc1)c1ccccc1` gave TEAD-YAP block -12, MITF inh 12, FBW7 activator 0 and GPR151 activ 0.
O=C(/C=C/Nc1ccccc1Br)c1ccccc1 was read as TEAD-YAP block 83*, MITF inh 9, FBW7 activator 0 and GPR151 activ -6.
Screening O=C(Nc1ccc(-c2cc3ccccc3oc2=O)cc1)c1ccc(-c2cccc([N+](=O)[O-])c2)o1 returned TEAD-YAP block 12, MITF inh 3, FBW7 activator 0 and GPR151 activ -1.
For Cc1cc(C)c2c(c1)-c1c(ssc1=S)C(C)(C)N2C(=O)C(C)C the results were TEAD-YAP block 17, MITF inh 52*, FBW7 activator 0 and GPR151 activ -1.
For Nc1nc(F)cc(Oc2ccccc2F)n1 the results were TEAD-YAP block 5, MITF inh 6, FBW7 activator 0 and GPR151 activ 3.
COC1(OC)N=C(N)C2(C#N)C(c3ccc(Cl)cc3)C12C#N (configuration not stated) was read as TEAD-YAP block -4, MITF inh 17, FBW7 activator 0 and GPR151 activ -1.
COc1cc([N+](=O)[O-])cc(/C=N/NC(=O)c2ccccc2O)c1O was read as TEAD-YAP block -13, MITF inh 79*, FBW7 activator 0 and GPR151 activ 0.
For CCOc1ccc(S(=O)(=O)Nc2cc(OC)ccc2OC)cc1C the results were TEAD-YAP block 52*, MITF inh 6, FBW7 activator 0 and GPR151 activ -1.
CCCCN(CC)S(=O)(=O)c1ccc(C(=O)Nc2ccc3sc(C)nc3c2)cc1 was read as TEAD-YAP block 53*, MITF inh 21, FBW7 activator 0 and GPR151 activ 0.
O=C(/C=C/Nc1cccc2ccccc12)C(F)(F)F was read as TEAD-YAP block 4, MITF inh 7, FBW7 activator 0 and GPR151 activ -2.
`COc1cccc(C2CC(=O)N3CN(c4ccccc4)CSC3=C2C#N)c1` (configuration not stated) gave TEAD-YAP block -2, MITF inh 8, FBW7 activator 0 and GPR151 activ 0.
O=C(CSCc1ccc(Cl)cc1)NC1CC1 was read as TEAD-YAP block -13, MITF inh 7, FBW7 activator 0 and GPR151 activ 0.
